The values that follow come from ChEMBL document CHEMBL1157539, “Thousands of chemical starting points for antimalarial lead identification” (Nature, 2010).

Common to all, as to assay type: functional
Assay [1] concerns Plasmodium falciparum. Nature of the assay: GSK_TCMDC: Inhibition of Plasmodium falciparum 3D7 in whole red blood cells, using parasite LDH activity as an index of growth. Test compounds present at 2uM.
Assay [2] relates to Plasmodium falciparum. Nature of the assay: GSK_TCMDC: Inhibition of Plasmodium falciparum Dd2 in whole red blood cells, using parasite LDH activity as an index of growth. Test compounds present at 2uM.
For another assay, the system named is HepG2. Nature of the assay: GSK_TCMDC: Percent inhibition of human HepG2 cell line. Test compounds present at 10uM.

`COc1cc(C(=O)Nc2ccc3nc(N4CCN(C)CC4)cc(C)c3c2)cc(OC)c1OC`: the Inhibition with Plasmodium falciparum [1] was 100%; in the assay with Plasmodium falciparum [2], 79%; in the assay on HepG2, 18%.

In the case of `COc1c(C)cc(I)cc1CNCCCNc1cc(=O)c2ccccc2[nH]1`, the Inhibition came to 84% in the assay on Plasmodium falciparum [1], 0% with Plasmodium falciparum [2] and 0% in the assay on HepG2.

As for `CS(=O)(=O)O.CSc1ccc2ccccc2c1CNCCCCCCNCc1c(SC)ccc2ccccc12`, the Inhibition in the assay on Plasmodium falciparum [1] amounted to 99%; in the assay on Plasmodium falciparum [2], 74%; in the assay with HepG2 it was 83%.

Regarding `Cc1cccc2nc(-c3ccc(-c4ccc(CN5CCN(CC6CCCN(C)C6)CC5)cc4)s3)[nH]c12.O=C(O)C(F)(F)F` (stereo unspecified), the Inhibition in the assay on Plasmodium falciparum [1] is 100%; in the assay with Plasmodium falciparum [2] it was 99%; in the assay with HepG2, 63%.

Turning to `O=C(/C=C/c1ccc(Cl)c(Cl)c1)NCCCCCN1CCCC(CNC(=O)Nc2ccc(Oc3ccccc3)cc2)C1` (stereo unspecified), the figures for the Inhibition in the assay on Plasmodium falciparum [1], with Plasmodium falciparum [2] and in the assay on HepG2 were 99%, 6% and 26%, respectively.

Regarding `Cl.Cn1ncc2c3c(CCN4CCC(NCc5cc6c(cn5)OCC6)CC4)c(Cl)cnc3ccc21`, the Inhibition with Plasmodium falciparum [1] came out at 94%; in the assay on Plasmodium falciparum [2], 0%; with HepG2, 4%.

For `Cc1cc(=NN=Cc2ccc(Cl)cc2)c2cc(C(F)(F)F)ccc2[nH]1`, the Inhibition was found to be 91% with Plasmodium falciparum [1], 32% in the assay on Plasmodium falciparum [2] and 0% in the assay on HepG2.

Regarding `COc1cc2nc(N3CCC(CCCC4CCNCC4)CC3)nc(NCc3ccccn3)c2cc1OC.O=C(O)C(F)(F)F`, the Inhibition in the assay with Plasmodium falciparum [1] was 100%; with Plasmodium falciparum [2], 6%; with HepG2 it was 2%.

As to `O=C(O)C(F)(F)F.Oc1ccc(CCCNc2nc(NCc3ccccc3-c3ccccc3)nc(NC3CCNCC3)n2)cc1`, the Inhibition in the assay on Plasmodium falciparum [1] is given as 97%; in the assay on Plasmodium falciparum [2], 2%; in the assay on HepG2 it was 0%.

Consider `COc1ccc2ncc(F)c(CCN3CCC(NCc4cc5c(cn4)OCCS5)CC3)c2c1.Cl`, for which the Inhibition in the assay on Plasmodium falciparum [1] stood at 89%; in the assay on Plasmodium falciparum [2], 40%; in the assay on HepG2, 4%.

Consider `Cc1cc(Nc2ccc(C(C)(C)C)cc2)c2[nH]ncc2n1.Cl`, for which the Inhibition is listed as 83% in the assay on Plasmodium falciparum [1], 63% in the assay with Plasmodium falciparum [2] and 31% in the assay on HepG2.

With `COc1cc2nccc(Nc3ccc4c(cnn4Cc4ccccc4F)c3)c2cc1OC.Cl`, the Inhibition is recorded as 100% in the assay with Plasmodium falciparum [1], 91% in the assay on Plasmodium falciparum [2] and 55% in the assay on HepG2.

As for `COc1c(CNCCCCCCNCc2cc(Cl)c3ccccc3c2OC)cc(Cl)c2ccccc12.CS(=O)(=O)O`, the Inhibition was 96% in the assay on Plasmodium falciparum [1], 45% in the assay with Plasmodium falciparum [2] and 100% with HepG2.

As for `COc1ccc(C(=O)C2CCN(CCCCNC(=O)c3ccc(NC(=O)c4ccc(Cl)cc4)cc3)CC2)c(OC)c1`, the Inhibition in the assay on Plasmodium falciparum [1] came out at 98%; in the assay on Plasmodium falciparum [2], 13%; with HepG2, 47%.

As for `O=C(N[C@@H](Cc1ccccc1)C(=O)NCc1cccc2ccccc12)c1ccc(O)c(-c2ccc(Cl)c(Cl)c2)c1`, the Inhibition stood at 100% with Plasmodium falciparum [1], 97% with Plasmodium falciparum [2] and 0% in the assay on HepG2.

In the case of `NC1=NC(c2ccccc2)(c2ccccc2)C(=O)N1C1CCCCC1.O=CO`, the Inhibition in the assay on Plasmodium falciparum [1] worked out at 100%; with Plasmodium falciparum [2], 87%; in the assay with HepG2 it was 13%.

For the compound `Nc1c2c(nc3ccc(Oc4ccc(Cl)cc4)cc13)CCCC2`, the Inhibition with Plasmodium falciparum [1] turned out to be 100%; in the assay with Plasmodium falciparum [2], 65%; in the assay on HepG2, 42%.

For the compound `O=C(Nc1ccc(-c2nc3ccccc3[nH]2)cc1)C1CCN(Cc2ccccc2)CC1`, the Inhibition turned out to be 100% in the assay on Plasmodium falciparum [1], 82% with Plasmodium falciparum [2] and 12% with HepG2.

As for `CN(C)CCNCc1nc(-c2ccc3c(Nc4ccc(Oc5ccccc5)cc4)ccnc3c2)cs1`, the Inhibition in the assay with Plasmodium falciparum [1] was found to be 100%; in the assay with Plasmodium falciparum [2] it was 100%; in the assay with HepG2, 8%.

For the compound `COC(=O)c1cccc(CNCc2ccc(-c3ccc(-c4nc5cc(F)ccc5[nH]4)s3)cc2)c1.O=C(O)C(F)(F)F`, the Inhibition was determined as 100% in the assay with Plasmodium falciparum [1], 82% in the assay with Plasmodium falciparum [2] and 4% in the assay on HepG2.

With `O=C(Nc1ccc(OC2CCN(Cc3ccc(F)cc3)C2)c(Cl)c1)c1ccoc1.O=C(O)C(F)(F)F` (stereo unspecified), the Inhibition in the assay with Plasmodium falciparum [1] is 90%; in the assay on Plasmodium falciparum [2], 90%; in the assay on HepG2, 13%.

As for `CC(C)(C)c1ccc(N2C(N)=NC(N)=NC2(C)C)cc1.Cl`, the Inhibition worked out at 93% in the assay with Plasmodium falciparum [1], 0% with Plasmodium falciparum [2] and 27% in the assay on HepG2.

Turning to `N[C@@H](Cc1ccc(O)cc1)C(=O)NC(c1ccccc1)c1c(O)ccc2ccccc12.O=C(O)C(F)(F)F` (stereo partly specified), the results for the Inhibition in the assay on Plasmodium falciparum [1], in the assay on Plasmodium falciparum [2] and in the assay on HepG2 were 95%, 95% and 6%, respectively.

For the compound `Cc1cc(N(C)C2CCN(C)C2)nc(Nc2ccc(Cl)cc2)n1` (stereo unspecified), the Inhibition in the assay with Plasmodium falciparum [1] is 100%; in the assay on Plasmodium falciparum [2], 88%; in the assay on HepG2, 8%.

For `CC(C)C(=O)n1ncc2c3c(N)nc(N)nc3ccc21`, the figures for the Inhibition with Plasmodium falciparum [1], in the assay with Plasmodium falciparum [2] and in the assay with HepG2 were 87%, 3% and 0%, respectively.

Consider `O=C(Nc1ccc([N+](=O)[O-])cc1)Nc1cc(OCC(F)(F)F)cc(OCC(F)(F)F)c1`, for which the Inhibition in the assay on Plasmodium falciparum [1] is on record as 100%; in the assay with Plasmodium falciparum [2] it was 100%; in the assay with HepG2, 71%.

Take `COc1ccc(-c2ccc([N+](=O)[O-])cc2C(=O)NCC(C)Oc2ccc(C(F)(F)F)cc2)cc1` (stereo unspecified): the Inhibition was 100% with Plasmodium falciparum [1], 81% in the assay on Plasmodium falciparum [2] and 6% in the assay with HepG2.

Consider `COc1cccc(C(=O)NCc2cccs2)c1OCc1ccccc1`, for which the Inhibition in the assay with Plasmodium falciparum [1] came to 96%; in the assay with Plasmodium falciparum [2], 0%; in the assay with HepG2, 0%.

Regarding `CCCCCN1CCCN(Cc2cccc(NC(=O)c3ccc4ccccc4c3)c2)CC1.O=C(O)C(F)(F)F`, the figures for the Inhibition in the assay on Plasmodium falciparum [1], in the assay with Plasmodium falciparum [2] and in the assay on HepG2 were 86%, 16% and 27%, respectively.

With `COc1ccc(Br)cc1/C=C/C(=O)Nc1ccc2c(c1)CCCN(C)C2`, the Inhibition in the assay on Plasmodium falciparum [1] is reported as 84%; in the assay with Plasmodium falciparum [2], 10%; with HepG2, 8%.

In the case of `O=C(NCC1CCN(Cc2cccc(C(F)(F)F)c2)C1)c1cc(-c2cccc(Cl)c2)cs1.O=C(O)C(F)(F)F` (stereo unspecified), the Inhibition in the assay on Plasmodium falciparum [1] was 93%; in the assay on Plasmodium falciparum [2], 14%; in the assay with HepG2, 15%.

Regarding `O=C(N[C@@H](Cc1ccccc1)[C@H](O)CNC1CCCCC1)c1cc(C2CCCC2)cc(N2CCCC2=O)c1`, the Inhibition with Plasmodium falciparum [1] was 100%; in the assay on Plasmodium falciparum [2], 98%; in the assay with HepG2, 17%.
